Measured values reported in PubChem BioAssay.
Entries with a potency or affinity are not part of this list. Inconclusive results are not listed. Calls of active or inactive are those of the source.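 The calls were made as follows, unless noted: active = fitted dose curve reaches 40% lysis signal rise at or below the highest valid concentration tested for that sample; inconclusive = flat fit between 30% and 70%, or poor curve fit; inactive = signal falls, stays flat within 30%, or no crossing.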

How the values were obtained:
[1] = Cryptococcus neoformans growth inhibition, dose response, Alamar Blue, cherry-picks (AID 686998;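 active = falling signal with fitted half-maximal potency no higher than twice the top valid tested dose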)
[2] = inducers of Cryptococcus neoformans cell lysis, dose response, AK release luminescence, cherry-picks (AID 687000);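 also: luminescent detection of adenylate kinase leaking from lysed yeast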
[3] = HepG2 cell cytotoxicity, dose response, cytotoxicity control, cherry-picks, set 2 (AID 687002;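 active = a dose-response fit showing signal loss, with half-maximal concentration no higher than twice the top tested dose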)
[4] = HeLa cell cytotoxicity, dose response, cytotoxicity control, ATP luminescence, cherry-pick samples (AID 687004;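 active = a fitted half-maximal concentration no higher than twice the top valid tested dose, with signal falling as cells die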)

Measured: outcome

O=C(NC(=S)Nc1ccccc1)c1cc([N+](=O)[O-])ccc1N1CCOCC1
inactive: all assays above

COc1ccccc1CNC(=O)C[C@@H]1CC[C@@H]2[C@H](COC[C@@H](O)CN2Cc2ccccc2)O1
inactive: all assays above

CC(C)NC(=O)Nc1ccc2c(c1)C(=O)N([C@@H](C)CO)C[C@H](C)[C@@H](CN(C)C(=O)CCC(F)(F)F)OCCCC[C@H](C)O2
inactive: all assays above

CC(C)NC(=O)N(C)C[C@H]1Oc2c(NC(=O)C3CCCCC3)cccc2C(=O)N([C@H](C)CO)C[C@H]1C
inactive: all assays above

Cc1cc(C(=O)Nc2ccc3c(c2)C(=O)N(C)[C@H]2CC[C@@H](CC(=O)N[C@@H](C)c4ccccc4)O[C@H]2CO3)no1
inactive: all assays above

C/C=C/c1ccc([C@H]2[C@@H](CO)N(C(=O)CC)[C@@H]2CNC(=O)C2CC2)cc1
inactive: all assays above

Cc1cccc(C)c1NC(=O)C(C)N1CCCCC1 (centres undefined)
inactive: all assays above

CCCN1C[C@@H](C)[C@H](OC)CN(C)C(=O)c2ccc(NC(=O)c3cccc(F)c3)cc2OC[C@@H]1C
inactive: all assays above

Cc1cccc(C)c1NC(=O)C1NC(=O)CC1c1ccccc1 (centres undefined)
inactive: all assays above

COc1ccc(NC(=O)Nc2ccc3c(c2)C(=O)N([C@@H](C)CO)C[C@@H](C)[C@H](CN(C)C(=O)Cc2ccccc2)OCCCC[C@H](C)O3)cc1
inactive: all assays above

O=C(C[C@@H]1C=C[C@@H](NC(=O)C2CCC2)[C@H](CO)O1)NC1CCC1
inactive: all assays above

COCC(=O)N(C)C[C@@H]1Oc2ncc(C#CCC3CCCC3)cc2C(=O)N([C@H](C)CO)C[C@H]1C
inactive: all assays above

O=C(C[C@@H]1CC[C@H]2[C@@H](COC[C@@H](O)CN2C(=O)Nc2ccc(Cl)cc2)O1)NCCc1ccncc1
inactive: all assays above

COc1ccc(NC(=O)N(C)C[C@H]2OCCCC[C@H](C)Oc3ccc(NC(=O)C4CCCCC4)cc3C(=O)N([C@@H](C)CO)C[C@@H]2C)cc1
inactive: all assays above

CC(C)NC(=O)N(C)C[C@H]1OCCCC[C@@H](C)Oc2ccc(NC(=O)c3ccccc3)cc2C(=O)N([C@@H](C)CO)C[C@@H]1C
inactive: all assays above

C[C@H]1CN([C@@H](C)CO)C(=O)Cc2cc(NS(=O)(=O)c3ccc(F)cc3)ccc2O[C@H]1CN(C)S(=O)(=O)c1ccc(F)cc1
inactive: all assays above

O=C(CSc1ncnc2c1cnn2-c1ccc(F)cc1)NC1CCCC1
inactive: all assays above

Cc1cccc(C)c1NC(=O)CNC(=O)C(C)N1CCCCC1 (centres undefined)
inactive: all assays above

COc1ccccc1-c1ccc2c(c1)O[C@@H](CN(C)C(=O)c1cccnc1)[C@H](C)CN([C@@H](C)CO)S2(=O)=O
inactive: all assays above

CNC[C@H]1Oc2c(NS(=O)(=O)c3cccs3)cccc2C(=O)N([C@H](C)CO)C[C@@H]1C
inactive: all assays above

CN1C(=O)N[C@@H]2c3ccccc3O[C@@]1(C)[C@@H]2COC(=O)c1ccccc1
inactive: all assays above

C[C@@H]1CN([C@@H](C)CO)C(=O)c2cc(NS(=O)(=O)c3cn(C)cn3)ccc2O[C@@H]1CN(C)C(=O)Nc1cccc2ccccc12
inactive: all assays above

CC(=O)N1[C@H](CO)[C@H](c2ccc(-c3ccccc3)cc2)[C@H]1CNC(=O)C1CC1
inactive: all assays above

O=C([C@H]1[C@H](CO)[C@H]2Cn3c(cccc3=O)[C@@H]1N2Cc1cccc(Cl)c1)N1CCOCC1
inactive: all assays above

CNC(=O)C[C@H]1CC[C@H]2[C@@H](COc3ccc(NC(=O)Nc4ccccc4)cc3C(=O)N2C)O1
inactive: all assays above

C[C@H]1CN([C@@H](C)CO)C(=O)Cc2cc(NS(=O)(=O)c3ccc(F)cc3)ccc2O[C@@H]1CN(C)S(=O)(=O)c1ccc(F)cc1
inactive: all assays above

C[C@H]1CN([C@@H](C)CO)C(=O)Cc2cc(NC(=O)Nc3ccccc3)ccc2O[C@@H]1CN(C)C(=O)Nc1ccc2c(c1)OCO2
inactive: all assays above

C[C@@H]1CN([C@H](C)CO)C(=O)c2cc(-c3ccc(F)cc3)cnc2O[C@H]1CN(C)CC1CCCCC1
inactive: all assays above

CCC(=O)N1[C@H](CO)[C@H](c2ccccc2)[C@@H]1CN(CC)C(=O)c1cccc(F)c1
inactive: all assays above

CCCC(=O)N1CCCC1(C)C(=O)Nc1ccc(C)c(C)c1 (centres undefined)
inactive: all assays above

Cc1cc(C)c(NC(=O)C2CCCN2C)c(C)c1 (centres undefined)
inactive: all assays above

COc1cccc(C2CC(c3cccs3)=NN2C(=O)c2ccco2)c1O (centres undefined)
inactive: all assays above

CCC(C)(NC=O)C(=O)Nc1c(C)cccc1C (centres undefined)
inactive: all assays above

CCC(=O)N(C)C[C@H]1Oc2cc(C#CC(C)(C)O)ccc2S(=O)(=O)N([C@H](C)CO)C[C@@H]1C
inactive: all assays above

C[C@H]1CCCCO[C@H](CN(C)Cc2ccncc2)[C@@H](C)CN([C@@H](C)CO)C(=O)c2cc(NC(=O)CCCN(C)C)ccc2O1
inactive: all assays above

Cc1ccc(NC(=O)[C@H](C)NC(=O)C2CCN(C(=O)[C@@H](N)C(C)C)CC2)cc1
inactive: all assays above

COc1ccc(-n2cc(CNCCc3nc(C)cc(C)n3)c(-c3ccccc3Cl)n2)cc1
inactive: all assays above

COc1cccc(S(=O)(=O)N2C[C@@H](O)COC[C@H]3O[C@H](CC(=O)N4CCN(C)CC4)CC[C@@H]32)c1
inactive: all assays above

COCCNC(=O)C[C@@H]1CC[C@@H]2[C@H](COC[C@@H](O)CN2S(=O)(=O)c2ccccc2C)O1
inactive: all assays above

CC(C)NC(=O)N(C)C[C@@H]1OCCCC[C@H](C)Oc2ccc(NC(=O)c3ccccc3)cc2C(=O)N([C@H](C)CO)C[C@H]1C
inactive: all assays above

CO[C@H]1CN(C)C(=O)c2cc(NS(=O)(=O)CC(F)(F)F)ccc2OC[C@H](C)N(Cc2cccnc2)C[C@@H]1C
inactive: all assays above

O=C(CN(c1ccc(F)cc1)S(=O)(=O)c1ccccc1)NC1CCCCCC1
inactive: all assays above

CO[C@H]1CN(C)C(=O)c2cc(NC(C)=O)ccc2OC[C@H](C)N(Cc2cccc(F)c2)C[C@@H]1C
inactive: all assays above

CC(C)NC(=O)N(C)C[C@@H]1OCCCC[C@@H](C)Oc2ccc(NC(=O)c3ccccc3)cc2C(=O)N([C@H](C)CO)C[C@H]1C
inactive: all assays above

COc1cccc(S(=O)(=O)N2C[C@@H](O)COC[C@@H]3O[C@H](CC(=O)N4CCN(C)CC4)CC[C@H]32)c1
inactive: all assays above

CO[C@@H]1CN(C)C(=O)c2ccc(NC(=O)NC(C)C)cc2OC[C@H](C)NC[C@@H]1C
inactive: all assays above

C[C@H]1CN([C@@H](C)CO)C(=O)c2cccc(NS(C)(=O)=O)c2O[C@@H]1CN(C)Cc1ccc(-c2ccccc2)cc1
inactive: all assays above

Cc1ccc(S(=O)(=O)Nc2ccc3c(c2)C(=O)N([C@@H](C)CO)C[C@H](C)[C@H](CN(C)S(=O)(=O)c2ccc(Cl)cc2)OCCCC[C@@H](C)O3)cc1
inactive: all assays above

O=C(NC[C@H]1[C@@H](c2ccccc2)[C@@H](CO)N1C(=O)C1CCC1)NC1CCCC1
inactive: all assays above

O=C(c1cc(Br)ccc1Cl)N1CCN(c2ccccn2)CC1
inactive: all assays above

COCCNC(=O)C[C@@H]1C[C@@H]2c3cc(NC(=O)C4CCOCC4)ccc3O[C@@H]2[C@@H](CO)O1
inactive: all assays above

C[C@@H](O)C#Cc1ccc([C@@H]2[C@H]3CN(CC4CC4)CCCCN3[C@H]2CO)cc1
inactive: all assays above

CN(C)C(=O)c1ccc(-c2ccc([C@H]3[C@H](CO)N4CCCCN(CCC(F)(F)F)C[C@@H]34)cc2)cc1
inactive: all assays above

C[C@H]1CN([C@@H](C)CO)C(=O)Cc2cc(NC(=O)CCCCCC(=O)Nc3ccccc3N)ccc2O[C@H]1CN(C)C(=O)Nc1ccccc1
inactive: all assays above

COc1ccc(CNC(=O)C[C@H]2CC[C@H]3[C@@H](COc4ccc(NC(=O)C5CC5)cc4C(=O)N3C)O2)cc1
inactive: all assays above

C[C@@H]1CCCCO[C@@H](CN(C)Cc2ccc(C(F)(F)F)cc2)[C@@H](C)CN([C@@H](C)CO)C(=O)c2cc(NS(=O)(=O)c3cn(C)cn3)ccc2O1
inactive: all assays above
